# Most compounds without a hit are left out; they make up all but 10% or so of the library.
# Six1-Eya2 inh – qHTS Assay for Inhibitors of the Six1/Eya2 Interaction | 360,000 compounds, 0.56% hits | AID 651725, 2012 | AlphaScreen GST-Six1/His-Eya2 binding, biochemical; stronger effect = lower value | Homeobox protein SIX1 (Homo sapiens) + Protein phosphatase EYA2 (Homo sapiens), … | activity change, % (concentration not given with the values); in the data active = activity change below about -65%; inconclusive = mostly about -30% to -63%; note: % is set by controls: 0 for no effect and ±100 for the full control effect
# Target sequence (O00167 whole entry, looked up): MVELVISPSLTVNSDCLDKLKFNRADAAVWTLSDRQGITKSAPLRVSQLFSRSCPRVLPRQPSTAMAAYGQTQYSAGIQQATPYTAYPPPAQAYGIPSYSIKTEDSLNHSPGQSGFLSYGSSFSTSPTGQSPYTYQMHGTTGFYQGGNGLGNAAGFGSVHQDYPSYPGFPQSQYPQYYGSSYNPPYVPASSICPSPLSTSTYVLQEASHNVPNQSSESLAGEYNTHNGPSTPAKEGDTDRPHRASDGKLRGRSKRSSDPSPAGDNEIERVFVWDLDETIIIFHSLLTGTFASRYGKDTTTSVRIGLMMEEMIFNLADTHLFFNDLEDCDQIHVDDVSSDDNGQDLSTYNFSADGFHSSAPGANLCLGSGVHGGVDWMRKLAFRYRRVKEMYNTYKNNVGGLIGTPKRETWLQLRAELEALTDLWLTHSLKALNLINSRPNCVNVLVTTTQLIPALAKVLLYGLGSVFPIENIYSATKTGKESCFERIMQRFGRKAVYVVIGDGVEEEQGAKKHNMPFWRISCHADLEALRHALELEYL
# Target sequence (Q15475 whole entry, looked up): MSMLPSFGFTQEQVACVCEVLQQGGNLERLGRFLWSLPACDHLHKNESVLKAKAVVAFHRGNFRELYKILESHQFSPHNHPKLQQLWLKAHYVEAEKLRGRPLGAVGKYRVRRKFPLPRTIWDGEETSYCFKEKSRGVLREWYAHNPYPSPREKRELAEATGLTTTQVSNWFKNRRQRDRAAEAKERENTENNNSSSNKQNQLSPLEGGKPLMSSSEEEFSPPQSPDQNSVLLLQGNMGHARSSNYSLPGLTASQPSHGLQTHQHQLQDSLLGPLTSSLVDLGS
#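 Six1/Eya2 binding was read as AlphaScreen signal after compounds were pinned into GST-Six1 plus His-tagged Eya2 (5X stock 250/500 nM) in pH 8.0 Tris/NaCl/TCEP buffer, beads added, then incubated 1 h, 37 C, dark.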
# CtBP-E1A inh – qHTS Assay for Inhibitors of the CtBP/E1A Interaction | CtBP / adenovirus E1A interaction (AlphaScreen) | AlphaScreen GST-E1A/His-CtBP binding, 1536-well; stronger effect = lower value | activity change, % (no concentration beside the values) | 340,000 compounds, 0.49% hits | AID 651724, 2012; in the data active = activity change below about -65%; inconclusive = mostly about -30% to -63%; note: % is set by controls: 0 for no effect and ±100 for the full control effect
#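 Homogeneous bead-based format: GST-tagged E1A captured on glutathione donor beads, His-tagged CtBP on nickel acceptor beads; compounds precede bead addition by 2 h at 37 °C.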
# HP1b chromo inh – HTS for Inhibitors of HP1-beta Chromodomain Interactions with Methylated Histone Tails. Chromobox protein homolog 1 (Homo sapiens), P83916. AlphaScreen HP1-beta / biotin-H3K9me3 peptide binding. Potency, µM (series often up to 114 µM), inactives show top-dose activity change, negative = inhibition, actives largely listed as inhibitors. 390,000 compounds, 0.56% hits; note: potency is the fitted concentration of half-maximal effect; nearly all actives have a fitted effect of over 70% in size
#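 AlphaScreen: HP1-beta (50 nM) preformed 30 min with biotin-H3(1-18)K9me3 peptide (50 nM) in PBS pH 7.4, 0.01% Tween-20. Compound added for 30 min at RT, then streptavidin donor/nickel chelate acceptor beads (10 ug/mL) for 30 min.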
# BAZ2B block – qHTS Assay for Inhibitors of BAZ2B; Bromodomain adjacent to zinc finger domain protein 2B (Homo sapiens), Q9UIF8; AlphaScreen BAZ2B-H3K14Ac peptide displacement; Potency, µM (doses to about 114 µM), without a hit: at the highest dose activity change, negative = inhibition, hits mostly inhibitors; 360,000 compounds, 4.4% hits; note: potency is the fitted concentration of half-maximal effect; % is set by controls: 0 for no effect and ±100 for the full control effect; nearly all actives have a fitted effect of over 60% in size
#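 BAZ2B (50 nM) with biotin-H3(5-23)K14Ac peptide (50 nM) in PBS pH 7.4, 0.01% Tween-20, preformed 30 min, then compound 30 min at room temperature; top concentration 110uM. AlphaScreen streptavidin donor/nickel chelate acceptor beads (10 ug/mL final), 20 min dark, signal read.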
# JMJD2A Tudor – qHTS Assay for Inhibitors of JMJD2A-Tudor Domain | Lysine-specific demethylase 4A (Homo sapiens), O75164 | AlphaScreen JMJD2A-Tudor / H3K4me3 peptide binding | Potency, µM (series often up to 114 µM), for the others: at the highest dose activity change, negative = inhibition, most hits filed as inhibitors | 390,000 compounds, 4.4% hits | AID 504339, 2011; note: potency is the fitted concentration of half-maximal effect; % is set by controls: 0 for no effect and ±100 for the full control effect; nearly all actives have a fitted effect of over 50% in size
# G9a inh – qHTS Assay for Inhibitors of Histone Lysine Methyltransferase G9a. G9a H3K9 monomethylation, AlphaScreen, 2 h. Potency, µM (highest dose often 102 µM), for the others: top-dose activity, negative = inhibition, most hits filed as inhibitors. 350,000 compounds, 8.8% hits. AID 504332, 2011; note: potency is the fitted concentration of half-maximal effect; % is set by controls: 0 for no effect and ±100 for the full control effect; nearly all actives have a fitted effect of over 75% in size
#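 Chemiluminescent proximity detection of H3K9 monomethylation, read after 10 min bead incubation in the dark. Reaction: 20 nM G9a, 500 nM biotin-H3K9 peptide, 20 uM SAM cofactor, 2 h, room temperature, following 15 min enzyme-compound preincubation.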
# An asterisk follows results filed as active; ? = inconclusive; · = no result given; ! = not confirmed by another sample; [ ] = remark or other dose. Unless noted, calls come from the whole dose curve; as a rule, active = well fitted inhibition curve with a large enough effect; inconclusive = small, poorly fitted or top-dose-only effect; inactive = no such curve, though single readings can be large or run the other way.
SMILES,Six1-Eya2 inh,CtBP-E1A inh,HP1b chromo inh,BAZ2B block,JMJD2A Tudor,G9a inh
Cc1ccc(NC(=O)CN(C)C(=O)C(C)OC(=O)c2ccccc2NCCO)cc1 (centres undefined),1,-5,21%,?,7%,?
CCC(=O)N1CCc2cc(Br)cc(S(=O)(=O)CCC(=O)N(CC)CC)c21,-15,4,25%,-1%,-13%,6%
CCOC(=O)C1=C(C)Nc2nnnn2C1c1ccccc1Cl (centres undefined),8,0,5%,14%,-9%,-4%[59 µM]
O=C(CSc1nnc(NC(=O)c2cccc(F)c2)s1)NCC1CCCO1 (centres undefined),-1,3,27%,-5%,-8%,·
Cc1cc(N/N=C/c2ccc(O)cc2)c2cccc(C)c2n1,?,·,?,40µM*,?,·
Clc1ccc(N2CCN(Cc3ccc(Br)o3)CC2)cc1,-2,-1,?,50µM*,20µM*,13µM*
Cc1cccc(NC(=O)CSc2cn[nH]n2)c1,1,4,36%,3%,5%,40µM*
O=C(O)CSc1nnnn1C1CCCCC1,3,6,5%,5%,28µM*,15%[0.501 µM]
CCOC(=O)CSc1nc2c([nH]c3ccccc32)c(=O)n1-c1ccc(OCC)cc1,·,·,19%[57 µM],1%,?,0%[59 µM]
NCCCC(N)(C(=O)O)C(F)F (centres undefined),4,8,19%,?,-2%,7.1µM*!
O=C(CNC(=O)C1CCCCC1)OC(C(=O)Nc1cc(C(F)(F)F)ccc1Cl)c1ccccc1 (centres undefined),·,·,·,·,-19%,·
O=[N+]([O-])c1ccc(OCCCCN2CCCCC2)cc1,1,-16,31%,0%,4%,?
O=C(Nc1nc2n(n1)C(c1ccccc1)C=C(c1ccccc1)N2)c1ccc(Cl)c([N+](=O)[O-])c1 (centres undefined),·,·,38%,-14%,-2%,?
C/C(=N\NC(=O)c1cc(C)nc2ccccc12)c1ccccn1,-89*,-92*,44%,7.9µM*,20µM*,25%[2.33 µM]
CSc1nnc(-c2ccc(S(=O)(=O)N3CCOCC3)cc2)n1C,-1,-9,44%,-17%,-3%,22µM*
O=C(CN(Cc1cccs1)C(=O)CSc1nnc(COc2ccccc2)o1)NC1CCCC1,3,12,32%,-8%,-12%,-2%[59 µM]
O=C(NCC(c1ccco1)N1CCc2ccccc2C1)C(=O)Nc1ccccc1 (centres undefined),0,-22,8%,1%,-12%,50µM*
COc1ccc(OC)c(C(=O)c2ccc([N+](=O)[O-])cc2)c1,?,?,-29%[57 µM],·,89µM*,·
CS(=O)(=O)C1=NSC2=NC(=O)/C(=C\c3cccn3-c3ccc(Cl)cc3)C(=N)N21,-22,-14,?,40µM*,45µM*,45µM*
Cc1ccc(/C=N/NC(=O)c2cc3c(ccc4ccccc43)o2)o1,-7,-10,40%,-16%,-11%,-6%
CCOC(=O)c1c(C)oc2ccc(O)c(CN3CCCCC3)c12,0,9,19%,15%,-6%,1%[12.7 µM]
COc1ccc(-c2csc(NC(=O)CSCC(=O)Nc3cc(C)on3)n2)cc1OC,-22,?,-9%,-6%,-22%,40µM*
CCCCOc1ccc(C2(C)NC(=O)NC2=O)cc1 (centres undefined),7,1,17%,-3%,16µM*,4%[59 µM]
Cc1ccc(S(=O)(=O)n2nc(-c3ccc(Cl)cc3)nc2NCc2ccc(F)cc2)cc1,·,·,49%,3%,16%,21%[59 µM]
O=C(CSc1ccc2nnc(-c3cccs3)n2n1)N1CCCC1,-29,2,47%,?,-3%,18µM*
SMILES,Six1-Eya2 inh,CtBP-E1A inh,HP1b chromo inh,BAZ2B block,JMJD2A Tudor,G9a inh
O=C(Nc1nnc(N2CCCCCC2)s1)Nc1ccccc1C(F)(F)F,·,·,13%,0%,-9%,-11%[59 µM]
NNc1nc2sc3c(c2c(=O)n1-c1ccccc1)CCCC3,-6,0,6%,-6%,-27%,50µM*
Cc1ccc(S(=O)(=O)N2CCOCC2)cc1NC(=O)COC(=O)CSc1ccc(Br)cc1C,-1,-1,15%,-2%,-29%,18µM*
COc1ccc(-n2nc(C(=O)N3CCN(c4cccc(C)c4)C(C)C3)c3c4ccccc4n(C)c3c2=O)cc1Cl (centres undefined),·,·,2%,·,-23%,-46%[59 µM]
COc1ccc2c(c1)c(=O)oc1cc(OCC(=O)NC3CCCCC3)ccc12,-3,-11,?,79µM*,40µM*,11µM*
Cn1c(=O)[nH]c(=O)c2c1nc(SCC(=O)O)n2Cc1ccccc1,-4,·,?,8%,25µM*,22µM*
CCOC(=O)/C(C(=O)Nc1ccccc1Cl)=C1/NC(C)(C)Cc2ccccc21,-3,19,-1%,-34%,-18%,?
CCOC(=O)c1cnc2nc(NCc3cccc(Br)c3)[nH]n2c1=O,·,·,28%,-17%,-19%,?
O=C1CS(=O)(=O)C2(C(=O)N(Cc3ccccc3)c3ccccc32)N1c1ccccc1 (centres undefined),·,·,61%,46%[57.1 µM],-13%,17%[59 µM]
O=C(O)CCCN1C(=O)/C(=C/c2ccncc2)SC1=S,0,-14,29%,-7%,11%,11%[12.7 µM]
COc1ccc(OC)c(-c2csc(NC(=O)COC(=O)c3ccc(NC(=O)CC#N)cc3)n2)c1,-16,-17,-12%,40µM*,45µM*,11%[12.7 µM]
CC(=O)c1ccc(S(=O)(=O)N(C)CC(=O)Nc2ccc(C)cc2)cc1,2,7,33%,-4%,6%,20%[59 µM]
Cc1cc(C)nc(OC(C(=O)O)C(OCCC(C)C)(c2ccccc2)c2ccccc2)n1 (centres undefined),0,·,22%,-17%,-13%,4%
C=C1CCN(C(CC(C)C)C(=O)NCCCc2ccccc2)S(=O)(=O)c2ccccc21 (centres undefined),·,·,51%,·,-3%,·
O=C(Nc1ccc2ccccc2c1)c1ccccc1Cl,0,3,·,·,·,·
O=C(CSc1nnc(NC2CCCCC2)s1)NN1C(=O)NC2(CCCCC2)C1=O,15,19,39%,-2%,?,45µM*
Cc1ccc(NC(=O)c2ccc(NC(=O)N3CCSc4ncccc43)cc2)c(Cl)c1,·,·,3%,-11%,-12%,-32%[59 µM]
